# Measurements published in PubChem BioAssay.
# A number with no mark means an inactive call. A call without a number means that no potency is given here. For part of these data: Potency and affinity values are given separately. Active and inactive are the calls of the source. Unless noted, the rule behind the calls is not given here.
# Legend:
# [1] = antimalarial activity against Dd2 strain (AID 2302;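 active = growth inhibition above 50% at the single 2 µM test dose, taken to imply half-maximal potency below 2 µM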); settings: P. falciparum Dd2 in RBCs, LDH growth readout, 72 h; at 2 µM; active compounds read high
# [2] = human hepatoma cell viability loss – ATP luminescence, cytotoxicity control for P. falciparum antimalarial project, primary screen (AID 2303;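 active = inhibition above 50%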); settings: HepG2 viability, 24-48 h, at 10 µM, active compounds read high
# [3] = biological target: L-lactate dehydrogenase (Plasmodium falciparum (isolate CDC / Honduras)) (UniProt Q27743); experiment: PfLDH activity inhibition – cell lysate, 3D7 strain, counter-screen for P. falciparum growth inhibition project (AID 2304); settings: P. falciparum 3D7 crude extract, LDH APAD/NBT absorbance; at 2 µM; active compounds read high
# Chain of L-lactate dehydrogenase (Plasmodium falciparum (isolate CDC / Honduras)) (Q27743 whole entry, looked up): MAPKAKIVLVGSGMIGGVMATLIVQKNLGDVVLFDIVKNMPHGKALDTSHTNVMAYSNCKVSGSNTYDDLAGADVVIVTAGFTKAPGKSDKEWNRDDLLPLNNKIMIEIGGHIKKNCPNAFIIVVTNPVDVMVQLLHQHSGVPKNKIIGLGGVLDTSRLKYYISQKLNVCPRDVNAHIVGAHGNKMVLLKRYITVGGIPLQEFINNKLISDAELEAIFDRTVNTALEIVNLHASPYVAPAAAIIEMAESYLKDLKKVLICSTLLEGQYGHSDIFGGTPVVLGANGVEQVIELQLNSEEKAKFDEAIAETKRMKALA
# [4] = inhibition of 3D7 malaria parasite growth – strain 3D7 (AID 2306); settings: P. falciparum 3D7 erythrocytic growth, LDH absorbance, 72 h; at 2 µM; active compounds read high
# [5] = biological target: Calcium-dependent protein kinase 1 (Plasmodium falciparum (isolate 3D7)) (UniProt P62344); experiment: PfCDPK1 kinase inhibitors, biochemical, TCAMS library (AID 1159585; cut-off not given, nearly all actives have IC50 up to about 0.98 µM;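 note: inhibitors leave more ATP so luminescence rises with inhibition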); settings: recombinant PfCDPK1, Kinase-Glo ATP depletion luminescence
# Chain of Calcium-dependent protein kinase 1 (Plasmodium falciparum (isolate 3D7)) (P62344 whole entry, looked up): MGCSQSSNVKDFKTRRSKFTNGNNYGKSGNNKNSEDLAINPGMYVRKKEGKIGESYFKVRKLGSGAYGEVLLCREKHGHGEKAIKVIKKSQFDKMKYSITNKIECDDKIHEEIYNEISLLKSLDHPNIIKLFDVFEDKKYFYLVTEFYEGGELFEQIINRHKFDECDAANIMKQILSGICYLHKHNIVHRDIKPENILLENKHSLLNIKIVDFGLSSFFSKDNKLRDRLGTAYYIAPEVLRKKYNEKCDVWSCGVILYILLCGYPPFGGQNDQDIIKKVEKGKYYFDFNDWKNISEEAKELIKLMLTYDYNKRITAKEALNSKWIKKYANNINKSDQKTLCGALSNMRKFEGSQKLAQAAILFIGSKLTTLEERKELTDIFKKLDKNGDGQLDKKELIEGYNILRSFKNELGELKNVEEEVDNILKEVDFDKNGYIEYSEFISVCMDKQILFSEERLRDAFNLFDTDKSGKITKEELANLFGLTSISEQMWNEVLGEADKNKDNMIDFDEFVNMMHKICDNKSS
# [6] = biological target: Plasmodium falciparum protein kinase 6 (PK6, PF3D7_1337100) (UniProt Q8IDW1); experiment: PfPK6 kinase inhibitors, biochemical, TCAMS library (AID 1159586); settings: recombinant PfPK6, Kinase-Glo ATP depletion luminescence
# Chain of Plasmodium falciparum protein kinase 6 (PK6, PF3D7_1337100) (Q8IDW1 1-305): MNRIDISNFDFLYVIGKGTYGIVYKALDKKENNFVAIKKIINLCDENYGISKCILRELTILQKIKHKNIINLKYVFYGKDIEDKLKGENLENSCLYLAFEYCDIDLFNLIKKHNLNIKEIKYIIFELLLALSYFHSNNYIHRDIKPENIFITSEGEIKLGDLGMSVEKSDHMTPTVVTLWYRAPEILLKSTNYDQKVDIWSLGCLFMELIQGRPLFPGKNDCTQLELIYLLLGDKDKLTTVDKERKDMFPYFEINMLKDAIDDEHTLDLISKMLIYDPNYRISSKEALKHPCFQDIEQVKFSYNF
# [7] = biological target: Protein kinase 7 (PK7), Plasmodium falciparum 3D7 (PF3D7_0213400) (UniProt Q7YTF7); experiment: inhibition of Plasmodium PK7 catalytic activity – biochemical, TCAMS antimalarial set, Kinase-Glo luminescence (AID 1159587); settings: recombinant PfPK7, Kinase-Glo ATP depletion luminescence
# Chain of Protein kinase 7 (PK7), Plasmodium falciparum 3D7 (PF3D7_0213400) (Q7YTF7 1-343): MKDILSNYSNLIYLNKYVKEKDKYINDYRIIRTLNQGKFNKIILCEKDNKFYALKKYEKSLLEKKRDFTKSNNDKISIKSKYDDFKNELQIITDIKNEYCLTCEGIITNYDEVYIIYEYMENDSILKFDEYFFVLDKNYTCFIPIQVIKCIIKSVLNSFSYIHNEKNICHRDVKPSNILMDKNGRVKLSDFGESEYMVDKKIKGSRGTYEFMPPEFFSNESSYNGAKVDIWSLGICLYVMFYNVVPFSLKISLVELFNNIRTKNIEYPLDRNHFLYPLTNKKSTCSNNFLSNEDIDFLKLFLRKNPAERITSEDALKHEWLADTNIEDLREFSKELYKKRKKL
# [8] = biological target: Calcium-dependent protein kinase 4 (Plasmodium falciparum (isolate 3D7)) (UniProt Q8IBS5); experiment: PfCDPK4 kinase inhibitors, biochemical, TCAMS library (AID 1159588; cut-off not given, nearly all actives have IC50 up to about 0.91 µM); settings: recombinant PfCDPK4, Kinase-Glo ATP depletion luminescence
# Chain of Calcium-dependent protein kinase 4 (Plasmodium falciparum (isolate 3D7)) (Q8IBS5 whole entry, looked up): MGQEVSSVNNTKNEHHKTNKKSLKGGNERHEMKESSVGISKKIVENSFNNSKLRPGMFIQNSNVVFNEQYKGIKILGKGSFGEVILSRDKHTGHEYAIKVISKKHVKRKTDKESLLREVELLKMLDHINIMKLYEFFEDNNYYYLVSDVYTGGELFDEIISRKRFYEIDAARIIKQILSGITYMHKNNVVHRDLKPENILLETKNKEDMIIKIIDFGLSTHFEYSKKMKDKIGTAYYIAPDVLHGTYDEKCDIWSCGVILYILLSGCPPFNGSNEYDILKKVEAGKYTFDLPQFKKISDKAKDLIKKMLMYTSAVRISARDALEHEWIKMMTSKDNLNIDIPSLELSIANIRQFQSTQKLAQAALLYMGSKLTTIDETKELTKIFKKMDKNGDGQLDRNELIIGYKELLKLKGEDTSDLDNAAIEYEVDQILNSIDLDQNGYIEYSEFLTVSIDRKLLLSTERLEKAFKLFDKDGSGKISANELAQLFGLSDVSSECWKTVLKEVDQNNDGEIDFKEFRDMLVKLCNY
Structure (SMILES),growth inhibition [1],inhibition [2],inhibition [3] [%],growth inhibition [4],outcome [5],outcome [6],outcome [7],outcome [8]
CN1CCC(c2csc3ccc(NC(=O)Nc4ccc(-c5ccncc5)c5ccccc45)cc23)CC1,71% (active),8%,0,98% (active),inactive,inactive,inactive,inactive
COc1cc(NCCCNC(=O)c2ccc(Cl)c(Cl)c2)nc2ccccc12,101% (active),48%,5,99% (active),inactive,inactive,inactive,inactive
CCOC(=O)CC[C@@H](NC(=O)c1ccc(NCc2ccc3ccc4nc(C)[nH]c(=O)c4c3c2)cc1F)C(=O)N[C@@H](Cc1c[nH]c2ccccc12)C(=O)OCC,77% (active),45%,0,98% (active),inactive,inactive,inactive,inactive
CCCCc1ccc(-c2ccc(-c3c(C)[nH]c(C)c(Br)c3=O)cn2)cc1,96% (active),-7%,1,98% (active),inactive,inactive,inactive,inactive
O=C(NC1CC1)c1ccc(N2CCOc3ccc(Cl)cc32)s1,73% (active),8%,5,94% (active),inactive,inactive,inactive,inactive
Cc1onc(-c2ccc(Cl)cc2)c1-c1ccnn1S(=O)(=O)c1ccc(Cl)cc1,99% (active),-3%,3,101% (active),inactive,inactive,inactive,inactive
COc1ccc2[nH]c3ccccc3c(=O)c2c1,75% (active),0%,2,87% (active),inactive,inactive,inactive,inactive
CCN(CCCN1CCCCC1)c1cc(C)nc(Nc2ccc(C)cc2Br)n1,27%,49%,3,95% (active),inactive,inactive,inactive,inactive
COc1cc(CCON2C(N)=NC(N)=NC2(C)C)cc(OC)c1OC,95% (active),59% (active),-1,93% (active),inactive,inactive,inactive,inactive
Cc1cccc2[nH]c(-c3ccc(-c4cccc(CNCC5CCCO5)c4)s3)nc12 (configuration not stated),11%,26%,-8,93% (active),inactive,inactive,inactive,inactive
O=C(/C=C/c1ccc(Cl)c(Cl)c1)N1CCC(CCN2CCC(c3c[nH]c4ccncc34)CC2)CC1,70% (active),13%,2,101% (active),inactive,inactive,inactive,inactive
COc1cc(Nc2nc(N)n(C(=O)c3ccc4c(c3)OCO4)n2)cc(OC)c1OC,40%,60% (active),1,90% (active),inactive,inactive,inactive,inactive
CC(C)C[C@H](NC(=O)OC(C)(C)C)C(=O)Nc1ccc(Cc2ccc(NC(=O)[C@H](CC(C)C)NC(=O)OC(C)(C)C)cc2)cc1,88% (active),-5%,0,94% (active),inactive,inactive,inactive,inactive
CCNc1cc(C(=O)N[C@@H](Cc2ccccc2)[C@H](O)CNC2CCC(C(C)(C)C)CC2)cc(N2CCCC2=O)c1 (some centres not stated),98% (active),38%,-3,98% (active),inactive,inactive,inactive,inactive
O=C(Cc1ccc(-c2ccccc2)cc1)N[C@H]1CCN(Cc2ccc(OCCCN3CCCCC3)cc2)C1,27%,36%,0,99% (active),inactive,inactive,inactive,inactive
CN1CCC(NCc2ccc(-c3ccc(S(=O)(=O)NCc4ccccc4)cc3)cc2)CC1,51% (active),40%,2,99% (active),inactive,inactive,inactive,inactive
COc1cc(C(=O)Nc2cccc(-c3nc4ccccc4[nH]3)c2)cc(OC)c1OC,41%,25%,-3,99% (active),inactive,inactive,inactive,inactive
Oc1ccc(CCNCCCCCCNCCc2ccc(Cl)c3ccccc23)cc1O,1%,22%,-4,99% (active),inactive,inactive,inactive,inactive
Cc1ccc(Nc2nc(-c3ccccn3)cs2)nc1,97% (active),60% (active),-8,94% (active),inactive,inactive,inactive,inactive
Cn1c(NC(=O)c2ccc(CNC(=O)c3ccc(O)c(-c4ccc(Cl)c(Cl)c4)c3)cc2)nc2ccccc21,74% (active),20%,-1,94% (active),inactive,inactive,inactive,inactive

Structure (SMILES),growth inhibition [1],inhibition [2],inhibition [3] [%],growth inhibition [4],outcome [5],outcome [6],outcome [7],outcome [8]
CN1CCN(c2nsc3ccc(-c4ccc(NC(=O)Nc5cc(C(F)(F)F)ccc5F)cc4)cc23)CC1,64% (active),100% (active),-3,99% (active),inactive,inactive,inactive,inactive
CC(C)COc1ccc(Cl)cc1Cc1ccc(-c2nc3ccc(N4CCN(C)CC4)cc3[nH]2)o1,41%,6%,0,102% (active),inactive,inactive,inactive,inactive
N#Cc1ccc2c(c1)CCN(CCC1CCC(NC(=O)/C=C/c3cccc4ccccc34)CC1)CC2 (configuration not stated),12%,16%,-6,96% (active),inactive,inactive,inactive,inactive
N#Cc1ccc(C=CC(=O)NC2CCC(CCN3CCc4ccc(-c5cnccn5)cc4CC3)CC2)cc1 (configuration not stated),87% (active),37%,-5,100% (active),inactive,inactive,inactive,inactive
Cc1ccc(CNC(=O)c2ccc(CN3CCCN(Cc4ccsc4)CC3)cc2)cc1,-1%,16%,5,93% (active),inactive,inactive,inactive,inactive
Cc1ccc(-c2nc(Nc3ccncc3)c3ccccc3n2)s1,34%,6%,1,95% (active),inactive,inactive,inactive,inactive
CCCCCc1cc(OCCN(C)C)cc2c1C(=O)CC(C)(C)O2,-2%,5%,6,98% (active),inactive,inactive,inactive,inactive
CCNc1cc(C(=O)N[C@@H](Cc2ccccc2)[C@H](O)CNCCc2cc(OC)cc(OC)c2)cc(N2CCCCS2(=O)=O)c1,28%,3%,0,89% (active),inactive,inactive,inactive,inactive
COc1cc(CNC[C@@H](O)[C@H](Cc2ccccc2)NC(=O)c2cc(C3CCCC3)cc(N3CCCCS3(=O)=O)c2)cc(OC)c1,96% (active),16%,4,98% (active),inactive,inactive,inactive,inactive
O=C(/C=C/c1ccc(Cl)c(Cl)c1)NCCCCCN1CCCN(C(=O)Nc2ccc(OC(F)F)cc2)CC1,-4%,39%,3,99% (active),inactive,inactive,inactive,inactive
C=C[C@]1(C)C[C@@H](OC(=O)NC(=O)C2CCN(C(=O)CSc3ccccc3)CC2)[C@]2(C)[C@H](C)CC[C@]3(CCC(=O)[C@H]32)[C@@H](C)[C@@H]1O,74% (active),-3%,1,93% (active),inactive,inactive,inactive,inactive
O=C(C=Cc1ccc(Cl)c(Cl)c1)NCCCCCN1CCC(CCNC(=O)C(c2ccccc2)c2ccccc2)CC1,43%,61% (active),4,90% (active),inactive,inactive,inactive,inactive
c1ccc(COc2ccc(Cn3ccc(-c4ccc(-n5ccnc5)cc4)n3)cc2)cc1 (tested in a mixture with another compound),67% (active),2%,-1,94% (active),inactive,inactive,inactive,inactive
CC(=O)Nc1ccc(S(=O)(=O)N2CCN(c3nc(NC4CCCC4)c4ccccc4n3)CC2)cc1,2%,7%,1,88% (active),inactive,inactive,inactive,inactive
O=c1ccc2ncc(Cl)c3c2n1CC3CN1CCC(NCc2cc3c(cn2)OCCO3)CC1 (configuration not stated),29%,27%,-2,96% (active),inactive,inactive,inactive,inactive
CC(CON1C(N)=NC(N)=NC1(C)C)Cc1ccc(Cl)cc1Cl (configuration not stated),97% (active),61% (active),2,92% (active),inactive,inactive,inactive,inactive
COc1ccccc1NC(=O)Nc1ccc(-c2ccc(-c3nc4c(C)cccc4[nH]3)s2)cc1,99% (active),71% (active),0,100% (active),inactive,inactive,inactive,inactive
Cc1[nH]c(C)c(-c2ccc(CCc3ccc(F)cc3F)cc2)c(=O)c1Cl,97% (active),5%,-4,98% (active),inactive,inactive,inactive,inactive
Cn1nc(-c2ccc(Cl)cc2)c2cc(C(=O)NCCN3CCOCC3)sc21,29%,21%,-8,97% (active),inactive,inactive,inactive,inactive
